Data on 8 molecules can be found in PubChem BioAssay (NCI).

Some test systems named below: DU-145 prostate; K-562 leukemia; MALME-3M melanoma; MDA-MB-231 breast; RXF 393 renal; SF-268 CNS; SF-295 CNS; SF-539 CNS; UACC-257 melanoma; M14 melanoma; HCT-15 colon; HT29 colon; SNB-75 CNS; SNB-19 CNS; U251 CNS; SK-MEL-5 melanoma; UACC-62 melanoma; LOX IMVI melanoma; SK-MEL-28 melanoma.
What all share (test): NCI-60 one-dose screen, 48 h (100 = growth as untreated, 0 = no growth, -100 = all killed)
Conditions in all cases: 10 µM unless noted

Compounds without any hit were thinned out: in the full panel of roughly 83,000, 20% have a hit.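 The test compound was applied at a single concentration to cells in 96-well plates for 48 hours, and percent growth was recorded.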 A number with no mark means an inactive call. Activity calls are given as the source filed them. Rule for the calls: active = growth percent below 10; inactive = the rest.

`Fc1ccc(CNc2cccc3[nH]c(C(F)(F)F)nc23)cc1`: the growth is 93.5% with DU-145 prostate; 13% with K-562 leukemia; 103% with MALME-3M melanoma; 73.8% in the assay on MDA-MB-231 breast; 99.1% in the assay on RXF 393 renal; 76.9% with SF-268 CNS. The growth in the assay with SF-295 CNS was 89.9%; in the assay with SF-539 CNS it was 97%; in the assay on UACC-257 melanoma it was 101%; in the assay on M14 melanoma, 109%; with HCT-15 colon it was 98.3%; in the assay on HT29 colon, 104%. For the same molecule, the growth in the assay on SNB-75 CNS is 73.9%; in the assay on SNB-19 CNS, 79.2%; in the assay on U251 CNS, 80.7%; in the assay with SK-MEL-5 melanoma, 96.1%; in the assay with UACC-62 melanoma it was 79.6%; in the assay with LOX IMVI melanoma, 99.4%. The growth in the assay with SK-MEL-28 melanoma is 89%.

Regarding `CCN(CC)S(=O)(=O)c1ccc(OC)c(NC(=O)c2[nH]c(C)c3c2CCCCC3=O)c1`, the growth with DU-145 prostate is 72.8%; in the assay on K-562 leukemia it was 30%; with MALME-3M melanoma it was 60.6%; in the assay on MDA-MB-231 breast, 43%; in the assay with RXF 393 renal it was 38.9%; in the assay on SF-268 CNS, 68.4%. Also, the growth is 34.1% in the assay with SF-295 CNS; 36.1% in the assay with SF-539 CNS; 39.6% in the assay with UACC-257 melanoma; 42.3% in the assay with M14 melanoma; 18.9% with HCT-15 colon; 14.5% in the assay with HT29 colon. The growth was 9.16% (active) in the assay with SNB-75 CNS; 45.2% with SNB-19 CNS; 43.6% in the assay with U251 CNS; -21.8% (active) with SK-MEL-5 melanoma; 16.2% with UACC-62 melanoma; 9.93% (active) in the assay on LOX IMVI melanoma. For the same molecule, the growth in the assay with SK-MEL-28 melanoma is 55.7%.

In the case of `Cn1c(=O)[nH]c(=O)c2nc(CCC(=O)NCCC(=O)O)c(=O)[nH]c21`, the growth in the assay with DU-145 prostate was 113%; in the assay with K-562 leukemia, 104%; in the assay with MALME-3M melanoma, 98.9%; with MDA-MB-231 breast it was 110%; in the assay on RXF 393 renal, 112%; in the assay on SF-268 CNS it was 98.2%. The growth in the assay with SF-295 CNS was 102%; in the assay on SF-539 CNS, 95.7%; with UACC-257 melanoma it was 101%; in the assay on M14 melanoma, 111%; in the assay with HCT-15 colon it was 106%; with HT29 colon it was 106%. Moreover, the growth in the assay on SNB-75 CNS was 89%; in the assay on SNB-19 CNS, 104%; in the assay with U251 CNS it was 98.2%; in the assay with SK-MEL-5 melanoma, 103%; in the assay with UACC-62 melanoma, 105%; with LOX IMVI melanoma, 98.6%. The growth in the assay on SK-MEL-28 melanoma was 103%.

Turning to `CCn1c(Cc2ccccc2Nc2c(Cl)cccc2Cl)nnc1SCC(=O)NN1C(=O)/C(=C/c2cc(OC)c(O)c(OC)c2)SC1=S`, the growth with DU-145 prostate is 48.8%; with K-562 leukemia, 19.4%; in the assay on MALME-3M melanoma, 40.4%; in the assay on MDA-MB-231 breast, 60.9%; in the assay on RXF 393 renal, 12.9%; in the assay on SF-268 CNS, 36.4%. The growth in the assay on SF-295 CNS is 23.5%; in the assay on SF-539 CNS, 13%; in the assay on UACC-257 melanoma it was 63.7%; with M14 melanoma it was 19.5%; in the assay with HCT-15 colon, 50.4%; in the assay on HT29 colon, 25.5%. Also, the growth in the assay with SNB-75 CNS was 2.65% (active); in the assay with SNB-19 CNS, 41.9%; in the assay with U251 CNS, 31.5%; in the assay with SK-MEL-5 melanoma, 26.1%; with UACC-62 melanoma, 33.2%; with LOX IMVI melanoma, 26.8%. For the same molecule, the growth with SK-MEL-28 melanoma is 45.7%.

`O=C1/C(=C/C(Cl)=C/c2ccccc2)SC(=S)N1CCc1ccc(O)cc1`: the growth is 15.8% with DU-145 prostate; 5.68% (active) in the assay with K-562 leukemia; -2.34% (active) with MALME-3M melanoma; 27.3% in the assay on MDA-MB-231 breast; -46.1% (active) in the assay with RXF 393 renal; 19.8% in the assay with SF-268 CNS. For the same molecule, the growth with SF-295 CNS was 4.96% (active); in the assay with SF-539 CNS, 3.33% (active); with UACC-257 melanoma it was 17.4%; with M14 melanoma it was -12.7% (active); in the assay on HCT-15 colon it was 2.94% (active); in the assay on HT29 colon it was 1.54% (active). Also, the growth in the assay on SNB-75 CNS was 17.3%; with SNB-19 CNS, 6.88% (active); in the assay on U251 CNS, -58.3% (active); with SK-MEL-5 melanoma it was -47.6% (active); in the assay on UACC-62 melanoma, -24.7% (active); in the assay with LOX IMVI melanoma it was -79.2% (active). Moreover, in the assay with SK-MEL-28 melanoma, the growth is -26% (active).

On to `O=c1c(F)cn(Cc2ccccc2CCl)c(=O)n1Cc1ccccc1CCl`, for which the growth in the assay with DU-145 prostate was -51.3% (active); in the assay with K-562 leukemia, -6.67% (active); in the assay on MALME-3M melanoma, -28.1% (active); with MDA-MB-231 breast, -19.4% (active); in the assay on RXF 393 renal, -30.7% (active); in the assay on SF-268 CNS, -16% (active). Also, the growth in the assay with SF-295 CNS was -62.4% (active); in the assay with SF-539 CNS it was -24.1% (active); in the assay with UACC-257 melanoma, -48.1% (active); with M14 melanoma, -63.6% (active); in the assay on HCT-15 colon it was -57.6% (active); in the assay on HT29 colon, -83.7% (active). Moreover, the growth is -5.72% (active) with SNB-75 CNS; -23% (active) in the assay with SNB-19 CNS; -71.6% (active) with U251 CNS; -100% (active) in the assay with SK-MEL-5 melanoma; -82.6% (active) in the assay on UACC-62 melanoma; -81.7% (active) in the assay with LOX IMVI melanoma. In addition, in the assay on SK-MEL-28 melanoma, the growth was -65% (active).

For the molecule `Cc1ccc2c(C(C[N+](=O)[O-])c3ccccc3)c(-c3ccccc3)[nH]c2c1` (configuration not stated), the growth is 30.3% [9.5 µM] in the assay on DU-145 prostate; 10.9% [9.5 µM] with K-562 leukemia; 44.7% [9.5 µM] with MALME-3M melanoma; 37.2% [9.5 µM] in the assay with MDA-MB-231 breast; 5.65% [9.5 µM] (active) with RXF 393 renal; 35.2% [9.5 µM] in the assay with SF-268 CNS. Moreover, the growth with SF-295 CNS is 9.43% [9.5 µM] (active); with SF-539 CNS it was 8.82% [9.5 µM] (active); in the assay on UACC-257 melanoma, 27.6% [9.5 µM]; with M14 melanoma, 22.3% [9.5 µM]; in the assay with HCT-15 colon, 18.8% [9.5 µM]; in the assay on HT29 colon, 0.357% [9.5 µM] (active). Besides, the growth with SNB-75 CNS was -6.93% [9.5 µM] (active); in the assay on SNB-19 CNS, 37.4% [9.5 µM]; in the assay on U251 CNS, 25% [9.5 µM]; with SK-MEL-5 melanoma, 32.8% [9.5 µM]; in the assay on UACC-62 melanoma, 38% [9.5 µM]; in the assay with LOX IMVI melanoma, 28.5% [9.5 µM]. For the same molecule, in the assay with SK-MEL-28 melanoma, the growth is 49.3% [9.5 µM].

On to `O=C1/C(=C/c2ccc(Cl)cc2)SC(=S)N1CCc1ccc(O)cc1`, for which the growth was 50.2% in the assay with DU-145 prostate; 96.9% with K-562 leukemia; 81.5% in the assay with MALME-3M melanoma; 84% with MDA-MB-231 breast; 94.1% in the assay with RXF 393 renal; 85% in the assay with SF-268 CNS. The growth in the assay with SF-295 CNS is 102%; in the assay with SF-539 CNS, 80%; with UACC-257 melanoma it was 99.5%; in the assay on M14 melanoma, 104%; in the assay with HCT-15 colon, 99.7%; in the assay on HT29 colon, 117%. Also, the growth in the assay on SNB-75 CNS is 71.4%; with SNB-19 CNS it was 98.9%; in the assay on U251 CNS it was 101%; in the assay on SK-MEL-5 melanoma, 97.1%; in the assay on UACC-62 melanoma, 78.5%; in the assay with LOX IMVI melanoma, 65.1%. In addition, the growth with SK-MEL-28 melanoma is 101%.
